# Hits are enriched below; roughly 7.3% of the tested compounds scored in any of these assays.
# AmpC inh no detg – inhibitors of E. coli AmpC beta-lactamase without detergent | AmpC nitrocefin hydrolysis, absorbance 480 nm, 0.0001% Triton | Potency, µM (titrated, usually from 57.1 µM), without a hit: top-dose activity change, negative = inhibition, actives largely listed as inhibitors | 330,000 tested, 0.52% active | AID 485341;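 further: potency means the concentration at half of the fitted maximal effect; plate controls were no compound for no effect and no enzyme for full effect; nearly all actives have a fitted effect of over 20% in size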
# Target sequence (P00811 whole entry, looked up): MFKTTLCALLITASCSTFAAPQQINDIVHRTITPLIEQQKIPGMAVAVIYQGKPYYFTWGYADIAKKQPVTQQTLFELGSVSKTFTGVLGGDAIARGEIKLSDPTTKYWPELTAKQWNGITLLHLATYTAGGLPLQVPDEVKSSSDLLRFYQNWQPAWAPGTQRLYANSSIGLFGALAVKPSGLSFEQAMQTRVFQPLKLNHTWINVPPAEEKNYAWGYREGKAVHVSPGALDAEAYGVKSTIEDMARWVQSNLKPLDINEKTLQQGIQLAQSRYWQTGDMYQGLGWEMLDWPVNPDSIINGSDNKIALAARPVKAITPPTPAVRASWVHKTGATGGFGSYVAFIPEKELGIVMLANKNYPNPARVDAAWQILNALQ
#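 AmpC (5.3 nM in the dispensed reagent) in 20 mM phosphate pH 7.0 with 0.01% (detergent screen) or 0.0001% Triton X-100 was preincubated with compounds for 15 min at room temperature. Nitrocefin was then added from an 800 uM solution, and hydrolysis was followed at 480 nm.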
# HCMV antiviral – human cytomegalovirus inhibition; HFF cells, HCMV-luciferase reporter, 72 h; stronger effect = lower value; activity change, negative = inhibition, % at 57.5 µM; 410,000 tested, 4.5% active; in the data active means activity change below about -60%; inconclusive means no clear call, values can overlap the other calls; inactive means above about -39%
#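 Two compound doses tested in HFFs infected with HCMV-luciferase, MOI 1 PFU/cell, 72 h at 37C. Lysate luminescence read with OneGlo; data normalized against buffer-only and 10uM Salinomycin inhibitor controls.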
# HCV inh – blocks hepatitis C virus; Huh7.5.1 HCVcc-Cre infection, luciferase reporter, 44 h; 340,000 tested, 3.4% active; Potency, µM (highest dose often 41.8 µM), for the others: at the top dose activity change, negative = inhibition, actives largely listed as inhibitors; AID 651820; further: potency means the concentration at half of the fitted maximal effect
#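 1,000 cells/well; 4 h culture; + compound; + HCVcc-Cre (~0.5 moi); 44 h; luciferase substrate, RT 15 min; read 15 sec.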
# AmpC inh detg – inhibitors of E. coli AmpC beta-lactamase with detergent; P00811; AmpC hydrolysis of nitrocefin, absorbance 480 nm, 0.01% Triton; Potency, µM (series often up to 114 µM), inactives show top-dose activity change, negative = inhibition, hits mostly inhibitors; 370,000 tested, 0.041% active; AID 485294;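 further: potency means the concentration at half of the fitted maximal effect; 0% = no-compound wells and -100% = no-enzyme wells; nearly all actives have a fitted effect of over 25% in size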
#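 20 mM phosphate pH 7.0 + 0.01% (detergent screen) or 0.0001% Triton X-100; 5.3 nM AmpC reagent; cpd preinc 15 min RT; nitrocefin (800 uM stock) to start; A480 q20 s × 4 min; Activity was normalised to no-enzyme and no-compound control wells.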
# FMDV antiviral – blocks foot and mouth disease virus; Potency, µM (titrated, usually from 57.9 µM), without a hit: top-dose activity change, negative = inhibition, most hits filed as inhibitors; 410,000 tested, 1.2% active; FMDV antiviral cell-based qHTS; calls by dose curve; tested in HEK293T cells; further: read-out not given here; potency means the concentration at half of the fitted maximal effect; nearly all actives have a fitted effect of over 45% in size
# Active calls of the source: *; ? = inconclusive; / = no result shown; ! = not active in a repeat; [ ] = dose if it differs, or a comment. Unless noted, the call rests on the fitted dose curve; in most records, active means well fitted curve in the direction sought with a large enough effect; inconclusive means small, poorly fitted or top-dose-only effect, or another doubt; inactive means no such curve, though single readings can be large; an effect the other way counts as inactive or inconclusive. Unless noted, on the % scale 0 is the no-effect control and ±100 the full control effect.
SMILES,AmpC inh no detg,HCMV antiviral,HCV inh,AmpC inh detg,FMDV antiviral
CCN1C(C(=O)c2ccccc2)=C(OC(=O)COc2ccccc2)c2ccccc2S1(=O)=O,/,-60.2*,/,3.6%,-7.7%
CC(=O)c1ccc(N2CCN(C(=O)NCc3noc4ccc(C)cc34)CC2)cc1,/,-1.8,/,-0.9%,-10.6%
Cc1nc(N)sc1-c1csc(Nc2cccc(O)c2)n1,-50.6%,70.4,?,8.8%,-28.3%
CNc1ccnc(-c2ccccc2C(F)(F)F)n1,/,/,/,/,14.1%
Cc1cccc(N2CCN(C(=O)CCS(=O)(=O)c3ccc4c(c3)oc(=O)n4C)CC2)c1C,58.5%,-61.6*!,11.2µM*,-9.2%,?
CC(=O)/C(C#N)=C1\NC(=O)C(Cc2ccc(F)cc2)S1 (centres undefined),-23.4%,-83.2*,-3.9%,7.0%,-5.8%
COC(=O)C1CCCCN1Cc1ccc2c(c1)CN(C(=O)c1ccc(F)cc1)CCO2 (centres undefined),/,/,/,/,-7.6%
Cc1nc(-c2cccc(NC(=O)Nc3ccc([N+](=O)[O-])cc3)c2)no1,/,-99.0*,/,-0.2%,14.1µM*
COC(=O)C(/C=C/c1ccccc1)(c1cn(C)c2ccccc12)C(Nc1ccccc1)c1ccccc1 (centres undefined),/,27.6,/,/,/
C[C@@H](C(=O)NC1CCN(Cc2ccccc2)CC1)N1C(=O)N2CCc3c([nH]c4ccccc34)[C@@]2(C)C1=O,150.0%,-13.0,7.94µM*,?,?
CC(=O)C(=Cc1cccc(C#N)c1)C(=O)c1ccccc1,/,?,/,/,12.6µM*
Cc1[nH]cnc1C(=O)N/N=C/c1ccc([N+](=O)[O-])s1,-3.4%,-90.4*,?,?,-0.9%
COc1cc(/C=C/c2ccc(O)cc2)cc(OC)c1,-30.4%,12.6,12.6µM*,-0.6%,27.5%
O=C(C[C@H]1C=C[C@@H](NC(=O)c2ccncc2)[C@@H](CO)O1)NCC1CC1,/,-3.4,/,/,-7.9%
CN(C)C(CNC(=O)c1cc(S(=O)(=O)N(C)c2ccccc2)ccc1Cl)c1ccccc1 (centres undefined),76.5%,?,7.08µM*,-5.5%,-27.5%
CCOC(=O)C(C(=O)N(C)Cc1ccccc1)C1CCCCC1 (centres undefined),32.9%,5.1,-12.4%,1.2%,6.0%
Cc1onc(-c2c(F)cccc2Cl)c1C(=O)Nc1ccc(S(=O)(=O)N2CCOCC2)cc1,-3.4%,-69.2*,2.9%,/,-18.4%
CCc1cc2c(=O)n(Cc3ccco3)c(SCc3c(C)noc3C)nc2s1,-10.9%,74.7,10µM*,?,-20.6%
Oc1ccc(C=NNC(=S)Nc2ccccc2)nc1,/,-96.7*,/,/,42.9%
CCc1ccc(NC(=O)c2ccc(C3SCC(=O)N3CCc3ccccc3)cc2)cc1 (centres undefined),-6.3%,-36.1,?,-2.5%,?
COc1ccc2nc(C)cc(NCCN3CCOCC3)c2c1,-22.2%,-22.1,0.8%,-5.0%,3.7%
O=C(COC(=O)Cc1ccccc1[N+](=O)[O-])Nc1nnc(-c2ccccc2)o1,-18.8%,18.2,5.4%,?,-1.1%
CC(=O)/C(=N\Nc1ccccc1)Sc1cccc2cccnc12,-20.9%,9.8,?,-12.0%,-22.0%
COc1cccc(/C=C2/Sc3ccc(C(=O)NC4CC4)cc3NC2=O)c1,/,5.0,/,/,/
COc1ccccc1/C=C1\SC(=S)N(CCC(=O)NNC(=O)c2ccccc2O)C1=O,15.8µM*,/,?,-7.8%,-20.3%
CCCC(C)C(=O)Nc1cc([N+](=O)[O-])ccc1Cl (centres undefined),-33.0%,?,-20.1%,6.3%,0.0%
c1ccc(-c2ccc(-c3n(-c4ccccn4)c4ccccc4[n+]3-c3ccccn3)cc2)cc1,-11.0%[11.4 µM],-1.9,?,?,14.1µM*
CN1CCN(CCCCOc2ccccc2C=O)CC1,117.8%,-27.9,10µM*,-9.1%,-13.2%
Cn1cccc1Cc1nnc(SCC(=O)N2CCCCCC2)n1-c1ccc(F)cc1,89.2%,0.6,-6.1%,-2.4%,0.0%
